The whole screen tested about 360,000 compounds, of which about 2,800 (0.78%) were called active. The sample holds actives, similar compounds and a random draw of the others, so the mix is not that of the screen. A number with no mark means an inactive call. Rule as the data show it: active = inhibition above about 26%; inactive = the rest.
test system: Nicotinate-nucleotide adenylyltransferase NadD (Staphylococcus aureus N315); assay: S. aureus NadD enzyme activity blockers – biochemical, colorimetric, uHTS, primary screen (AID 602399); conditions: purified NadD enzyme, colorimetric absorbance read-out; at 20 µM; active compounds read high

SMILES	inhibition
COc1ccc2oc(=O)cc(CN3CCOCC3)c2c1	0.645%
COC(C(=O)Nc1ccc(S(=O)(=O)Nc2ccc(C)c(C)c2)cc1)c1ccccc1 (stereo not given)	-2.66%
COC(=O)CSc1nc2c(c(C3CC=CCC3)c1C#N)CCC2 (stereo not given)	-1.38%
O=C(c1ccc(CS(=O)(=O)c2ccccc2)o1)N1CCN(c2ccccc2)CC1	1.5%
CC1(Oc2cccc(F)c2)CCN(Cc2ccccc2OC(F)F)C1 (stereo not given)	-4.85%
CCC(=C/c1sc2ccc3ccccc3c2[n+]1C)/C=C1\Sc2ccc3ccccc3c2N1C	38.9% (active)
CNC(=S)NNC(=O)c1oc2nc(-c3ccccc3)cc(-c3ccco3)c2c1N	11.9%
CC(C)c1c(C(=O)N/N=C/c2ccccc2C(=O)O)nnn1-c1nonc1N	-2.34%
C=CCc1cccc2cc(C(=O)N3CCN(C(=O)OCC)CC3)c(=O)oc12	-4.59%
Cc1ccc(S(=O)(=O)c2cc3c(=O)n4cccc(C)c4nc3n(CCc3ccccc3)c2=N)cc1C	-1.62%
CC(=O)N(c1ccc2oc(=O)sc2c1)S(=O)(=O)c1ccc(C)cc1	-4.06%
CCOc1cc(/C=C/C(=O)OCC(=O)NCCN2C(=O)CSC2=O)ccc1OCC(C)C	0.893%
COc1ccc([N+](=O)[O-])cc1C1NN=C(c2cccc3ccccc23)S1 (stereo not given)	17.6%
Cc1ccc(C(=O)NNC(=O)CSc2nnc3ccccn23)cc1	-1.33%
CS(=O)(=O)c1ccc2c(c1)SC1=NC(=O)/C(=C/c3ccco3)C(=N)N12	35% (active)
Cc1ccc(NS(=O)(=O)c2cc3c(cc2Br)NC(=O)CO3)cc1C	-3.42%
C/C(=N\NC(=O)CSc1nc2ccccc2c(=O)n1-c1ccccc1C)c1cccs1	2.02%
C/C(CC(C)C)=N\Oc1nc(C)cc(C)n1	-5.32%
CCOC(=O)c1cn(CC)c2cc(F)c(F)cc2c1=O	-0.618%
CCCc1nc(SCC(=O)Nc2ccccc2OC)c2c(=O)n(C)c(=O)n(C)c2n1	-1.01%
CCCN(c1ccc(C(C)C)cc1)S(=O)(=O)c1c(C)[nH]c(=O)[nH]c1=O	6.85%
CC(=O)Nc1ccc(S(=O)(=O)N2CCN(S(=O)(=O)c3cccs3)CC2)cc1	0.0869%
COc1ccc(NC(=O)COc2ccc(C(=O)c3ccc(F)cc3)cc2)cc1S(N)(=O)=O	7.92%

SMILES	inhibition
CN(CC(=O)NCc1ccc2c(c1)OCO2)CC(=O)Nc1ccc(F)c(F)c1F	-3.42%
O=C(OCc1cn(-c2ccc(Cl)c(Cl)c2)nn1)c1ccccc1Cl	0.666%
Cc1ccc(C)c(OCCC(=O)OCC(=O)c2ccc3c(c2)NC(=O)CO3)c1	-5.39%
NC(CSC(c1ccccc1)(c1ccccc1)c1ccc(-c2ccccc2)cc1)C(=O)O (stereo not given)	43.5% (active)
CCOC(=O)C1=C(C)Nc2sc(C(=O)c3ccc(Br)cc3)c(N)c2C1c1ccc(C(=O)OC)cc1 (stereo not given)	33.6% (active)
C=CCN1C(=O)C(O)(CC(=O)c2ccccn2)c2ccccc21 (stereo not given)	13.4%
Cc1ccc(C(=O)N/C(=C\c2cn(C)c3ccccc23)C(=O)N2CCN(C)CC2)cc1	-3.04%
O=[N+]([O-])c1cc(Cl)cc(/C=N/NC(=S)Nc2cc(S(=O)(=O)N3CCOCC3)ccc2Cl)c1O	47.9% (active)
CCc1nc2oc3ccccc3c(=O)c2c(=O)n1Cc1ccc(OC)cc1	2.99%
Cc1c(Cl)c([N+](=O)[O-])nn1CCCC(=O)NC(C)c1ccccc1 (stereo not given)	1.25%
CC(=O)Nc1ccc(S(=O)(=O)N2CCC(C(=O)NC3CC3)CC2)cc1	3.08%
N#CC1=C(SCc2ccc(C#N)cc2)N=C(N)C(c2nc(-c3ccccc3)cs2)C12CCCCC2 (stereo not given)	39.1% (active)
O=C(NC(=O)N1CCSCC1)c1c(Cl)cccc1Cl	17.8%
CN(C)/C=C(\C#N)C(=O)c1cccnc1Oc1cccc(F)c1	-0.906%
NC(=O)NC(=O)CSc1nc2cc([N+](=O)[O-])ccc2n1-c1cccc(C(F)(F)F)c1	17.8%
Cc1cc(C(=O)CSc2nc(N)cc(=O)[nH]2)c(C)n1CCc1ccc(Cl)cc1	45.2% (active)
O=C(Nc1ccc(Br)cn1)C1CCN(S(=O)(=O)c2cccs2)CC1	-7.26%
COc1ccc(-c2nc3cnccn3c2NC(C)(C)CC(C)(C)C)cc1O	-3.5%
COc1ccc(OC)c(/C=N/NC(=O)CSc2nnc(C)n2-c2ccccc2)c1	4.2%
COc1ccc(NC(=O)N(C)C[C@@H]2OCc3cn(nn3)CCCC(=O)N([C@H](C)CO)C[C@H]2C)c(OC)c1	-0.14%
Cc1nn(CC(=O)Nc2ccc3c(c2)nc(CN2CCCCC2)n3C)c(=O)c2ccccc12	-0.187%
Cc1cc(N2C(=O)C(O)=C(C(=O)c3ccc(C)o3)C2c2ccc(OCc3ccccc3)cc2)no1 (stereo not given)	58.6% (active)
